PMC7862700, “An all-to-all approach to the identification of sequence-specific readers for epigenetic DNA modifications on cytosine”

Tests used:
Experiment in all cases: DAPPL (digital affinity profiling via proximity ligation, sequencing); 10 mM Tris-HCl pH 7.5, 50 mM NaCl, 1 mM DTT, 4% glycerol, room temperature, 30 min; GST-TFs on glutathione beads, 16-mer random dsDNA library, 0.1% formaldehyde crosslink after washing; high values mean tight binding
FLI1 = molecular target: T1, FLI1 (Homo sapiens, UniProt Q01543 1-452); conditions: protein: recombinant; tags: N-terminal GST; dsDNA, one strand shown
T1 sequence: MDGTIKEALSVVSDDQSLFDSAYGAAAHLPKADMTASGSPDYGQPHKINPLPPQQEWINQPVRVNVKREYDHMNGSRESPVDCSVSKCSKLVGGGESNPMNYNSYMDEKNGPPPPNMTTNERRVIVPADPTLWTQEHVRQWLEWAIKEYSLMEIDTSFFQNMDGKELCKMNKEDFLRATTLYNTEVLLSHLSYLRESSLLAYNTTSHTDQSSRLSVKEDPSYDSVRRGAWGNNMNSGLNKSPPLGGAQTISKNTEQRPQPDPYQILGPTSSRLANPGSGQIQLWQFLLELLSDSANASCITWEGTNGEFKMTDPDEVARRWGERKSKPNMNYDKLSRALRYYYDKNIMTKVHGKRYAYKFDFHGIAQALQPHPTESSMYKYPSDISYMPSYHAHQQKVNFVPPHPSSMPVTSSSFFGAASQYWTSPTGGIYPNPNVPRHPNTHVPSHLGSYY
Outline: (§1)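 Human transcription factors were made in yeast as GST fusions, captured on glutathione beads and barcoded with DNA. With a tag-only sample included, the pool was incubated with 200 nmole of a random double-stranded 16-mer DNA library in Tris/NaCl/DTT/glycerol buffer at room temperature for 30 min, then crosslinked with 0.1% formaldehyde after washing, ligated by proximity, amplified and sequenced. For binding signal, each hexamer's read frequency for a factor is divided by its frequency for the tag-only sample.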

ELK1 = molecular target: T2, ELK1 (Homo sapiens, UniProt P19419 1-428); conditions: protein: recombinant; tags: N-terminal GST; dsDNA, one strand shown
T2 sequence: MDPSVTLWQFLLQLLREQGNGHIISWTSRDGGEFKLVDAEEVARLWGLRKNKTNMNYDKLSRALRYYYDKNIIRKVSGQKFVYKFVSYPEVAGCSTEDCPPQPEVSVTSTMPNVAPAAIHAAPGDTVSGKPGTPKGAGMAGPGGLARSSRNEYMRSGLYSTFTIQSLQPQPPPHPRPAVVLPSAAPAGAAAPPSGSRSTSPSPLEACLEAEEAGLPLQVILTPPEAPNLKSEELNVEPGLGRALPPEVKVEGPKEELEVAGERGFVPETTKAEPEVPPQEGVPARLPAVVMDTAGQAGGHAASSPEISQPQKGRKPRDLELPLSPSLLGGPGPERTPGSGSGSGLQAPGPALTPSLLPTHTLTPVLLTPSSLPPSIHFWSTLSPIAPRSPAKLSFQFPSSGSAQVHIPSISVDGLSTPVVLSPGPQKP
Outline: as §1

GABPA = molecular target: T3, GABPA (Homo sapiens, UniProt Q06546 1-454); conditions: protein: recombinant; tags: N-terminal GST; dsDNA, one strand shown
T3 sequence: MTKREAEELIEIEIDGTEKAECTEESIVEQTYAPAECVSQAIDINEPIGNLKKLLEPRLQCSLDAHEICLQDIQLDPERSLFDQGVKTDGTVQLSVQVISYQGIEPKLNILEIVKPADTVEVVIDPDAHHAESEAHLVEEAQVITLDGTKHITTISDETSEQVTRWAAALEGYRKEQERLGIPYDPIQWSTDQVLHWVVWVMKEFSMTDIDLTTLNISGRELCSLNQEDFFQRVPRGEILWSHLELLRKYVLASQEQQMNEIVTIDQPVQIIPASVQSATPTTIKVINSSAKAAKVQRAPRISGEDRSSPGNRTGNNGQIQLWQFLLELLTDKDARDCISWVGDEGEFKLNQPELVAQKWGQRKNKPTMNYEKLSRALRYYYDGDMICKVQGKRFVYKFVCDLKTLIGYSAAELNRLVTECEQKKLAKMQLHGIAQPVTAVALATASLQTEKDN
Outline: as §1

ERG = molecular target: T4, ERG (Homo sapiens, UniProt P11308 1-479); conditions: protein: recombinant; tags: N-terminal GST; dsDNA, one strand shown
T4 sequence: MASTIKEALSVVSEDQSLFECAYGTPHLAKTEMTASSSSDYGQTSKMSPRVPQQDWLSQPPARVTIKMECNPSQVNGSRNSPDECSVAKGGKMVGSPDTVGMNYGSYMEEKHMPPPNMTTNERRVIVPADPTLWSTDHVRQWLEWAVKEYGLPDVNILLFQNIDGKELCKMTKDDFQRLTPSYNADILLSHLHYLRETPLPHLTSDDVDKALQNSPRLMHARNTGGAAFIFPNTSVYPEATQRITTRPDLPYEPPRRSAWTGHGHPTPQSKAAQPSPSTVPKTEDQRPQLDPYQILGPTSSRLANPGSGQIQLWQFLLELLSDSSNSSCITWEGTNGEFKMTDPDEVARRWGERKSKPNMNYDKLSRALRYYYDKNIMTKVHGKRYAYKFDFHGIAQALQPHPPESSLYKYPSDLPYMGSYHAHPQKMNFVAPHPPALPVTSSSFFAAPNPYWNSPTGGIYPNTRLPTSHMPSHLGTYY
Outline: as §1

ELF1 = ELF1 (Homo sapiens, UniProt P32519 1-619); conditions: protein: recombinant; tags: N-terminal GST; dsDNA, one strand shown
Sequence of ELF1 (P32519 whole entry): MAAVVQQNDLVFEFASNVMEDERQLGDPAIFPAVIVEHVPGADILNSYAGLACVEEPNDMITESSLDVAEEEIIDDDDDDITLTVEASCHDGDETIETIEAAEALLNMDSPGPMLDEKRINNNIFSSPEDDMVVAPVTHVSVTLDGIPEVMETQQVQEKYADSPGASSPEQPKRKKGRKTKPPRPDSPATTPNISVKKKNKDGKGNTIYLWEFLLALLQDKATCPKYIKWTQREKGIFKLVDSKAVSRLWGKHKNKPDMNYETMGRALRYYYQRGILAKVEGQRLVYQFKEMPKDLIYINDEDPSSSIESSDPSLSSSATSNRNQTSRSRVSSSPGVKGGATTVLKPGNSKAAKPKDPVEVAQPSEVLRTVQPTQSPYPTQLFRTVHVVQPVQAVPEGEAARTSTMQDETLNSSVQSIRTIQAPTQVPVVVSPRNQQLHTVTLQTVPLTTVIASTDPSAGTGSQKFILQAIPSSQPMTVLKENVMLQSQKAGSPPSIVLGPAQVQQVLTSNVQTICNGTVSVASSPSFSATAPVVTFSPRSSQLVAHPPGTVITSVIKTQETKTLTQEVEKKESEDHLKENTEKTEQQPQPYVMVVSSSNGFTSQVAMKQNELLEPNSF
Outline: as §1

EHF = molecular target: T5, EHF (Homo sapiens, UniProt Q9NZC4 1-300); conditions: protein: recombinant; tags: N-terminal GST; dsDNA, one strand shown
T5 sequence: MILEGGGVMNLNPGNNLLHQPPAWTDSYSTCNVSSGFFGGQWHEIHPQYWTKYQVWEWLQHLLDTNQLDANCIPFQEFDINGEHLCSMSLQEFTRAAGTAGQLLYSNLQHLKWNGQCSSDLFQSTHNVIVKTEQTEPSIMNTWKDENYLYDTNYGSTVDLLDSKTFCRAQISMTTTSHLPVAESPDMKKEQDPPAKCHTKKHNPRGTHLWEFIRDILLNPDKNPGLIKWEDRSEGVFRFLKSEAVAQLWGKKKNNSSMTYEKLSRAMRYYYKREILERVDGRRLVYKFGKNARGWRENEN
Outline: as §1

SPI1 = SPI1 (Homo sapiens, UniProt P17947 1-270); conditions: protein: recombinant; tags: N-terminal GST; dsDNA, one strand shown
Outline: as §1

SPIB = SPIB (Homo sapiens, UniProt Q01892 1-262); conditions: protein: recombinant; tags: N-terminal GST; dsDNA, one strand shown
Sequence of SPIB (Q01892 whole entry): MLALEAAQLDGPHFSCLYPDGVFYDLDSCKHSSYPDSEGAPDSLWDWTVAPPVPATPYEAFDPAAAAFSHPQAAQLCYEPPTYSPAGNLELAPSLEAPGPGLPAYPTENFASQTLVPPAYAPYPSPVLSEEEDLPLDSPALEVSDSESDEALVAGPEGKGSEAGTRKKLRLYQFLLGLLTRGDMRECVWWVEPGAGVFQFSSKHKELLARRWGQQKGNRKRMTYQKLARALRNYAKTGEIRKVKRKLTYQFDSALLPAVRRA
Outline: as §1

ELK3 = molecular target: T6, ELK3 (Homo sapiens, UniProt P41970 1-407); conditions: protein: recombinant; tags: N-terminal GST; dsDNA, one strand shown
T6 sequence: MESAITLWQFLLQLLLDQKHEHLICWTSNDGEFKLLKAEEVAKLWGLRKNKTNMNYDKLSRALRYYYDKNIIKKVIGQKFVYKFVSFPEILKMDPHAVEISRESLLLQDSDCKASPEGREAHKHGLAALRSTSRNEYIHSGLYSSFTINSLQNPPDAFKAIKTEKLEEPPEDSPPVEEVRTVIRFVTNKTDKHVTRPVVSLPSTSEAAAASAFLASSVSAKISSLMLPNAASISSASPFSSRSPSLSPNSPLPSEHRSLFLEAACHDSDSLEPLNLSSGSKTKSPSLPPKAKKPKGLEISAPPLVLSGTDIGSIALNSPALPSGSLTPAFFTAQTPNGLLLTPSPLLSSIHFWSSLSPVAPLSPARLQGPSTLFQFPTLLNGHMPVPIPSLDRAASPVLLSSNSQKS
Outline: as §1

FEV = molecular target: T7, FEV (Homo sapiens, UniProt Q99581 1-238); conditions: protein: recombinant; tags: N-terminal GST; dsDNA, one strand shown
T7 sequence: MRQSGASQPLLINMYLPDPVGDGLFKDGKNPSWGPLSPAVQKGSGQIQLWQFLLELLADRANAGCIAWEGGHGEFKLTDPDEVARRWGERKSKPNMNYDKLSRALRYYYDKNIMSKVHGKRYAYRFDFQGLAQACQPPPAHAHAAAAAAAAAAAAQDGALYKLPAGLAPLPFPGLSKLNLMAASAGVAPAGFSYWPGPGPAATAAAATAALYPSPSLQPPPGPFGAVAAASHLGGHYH
Outline: as §1

ETV5 = ETV5 (Homo sapiens, UniProt P41161 1-510); conditions: protein: recombinant; tags: N-terminal GST; dsDNA, one strand shown
Sequence of ETV5 (P41161 whole entry): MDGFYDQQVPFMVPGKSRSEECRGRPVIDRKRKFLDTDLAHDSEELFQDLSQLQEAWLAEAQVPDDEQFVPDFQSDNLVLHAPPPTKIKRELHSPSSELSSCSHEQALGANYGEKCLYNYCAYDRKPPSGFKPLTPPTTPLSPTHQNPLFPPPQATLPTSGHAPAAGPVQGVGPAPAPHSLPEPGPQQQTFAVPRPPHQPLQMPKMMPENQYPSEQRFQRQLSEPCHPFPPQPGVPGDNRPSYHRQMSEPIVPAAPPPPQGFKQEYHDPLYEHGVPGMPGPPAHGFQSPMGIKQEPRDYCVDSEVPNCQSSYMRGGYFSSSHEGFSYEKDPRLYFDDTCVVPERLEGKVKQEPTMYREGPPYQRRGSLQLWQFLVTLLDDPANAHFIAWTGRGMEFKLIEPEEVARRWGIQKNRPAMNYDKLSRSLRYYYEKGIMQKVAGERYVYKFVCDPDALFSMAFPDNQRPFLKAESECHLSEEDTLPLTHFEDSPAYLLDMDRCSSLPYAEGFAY
Outline: as §1

HSF1 = HSF1 (Homo sapiens, UniProt Q00613 1-529); conditions: protein: recombinant; tags: N-terminal GST; chain copies: 3; dsDNA, one strand shown
Sequence of HSF1 (Q00613 whole entry): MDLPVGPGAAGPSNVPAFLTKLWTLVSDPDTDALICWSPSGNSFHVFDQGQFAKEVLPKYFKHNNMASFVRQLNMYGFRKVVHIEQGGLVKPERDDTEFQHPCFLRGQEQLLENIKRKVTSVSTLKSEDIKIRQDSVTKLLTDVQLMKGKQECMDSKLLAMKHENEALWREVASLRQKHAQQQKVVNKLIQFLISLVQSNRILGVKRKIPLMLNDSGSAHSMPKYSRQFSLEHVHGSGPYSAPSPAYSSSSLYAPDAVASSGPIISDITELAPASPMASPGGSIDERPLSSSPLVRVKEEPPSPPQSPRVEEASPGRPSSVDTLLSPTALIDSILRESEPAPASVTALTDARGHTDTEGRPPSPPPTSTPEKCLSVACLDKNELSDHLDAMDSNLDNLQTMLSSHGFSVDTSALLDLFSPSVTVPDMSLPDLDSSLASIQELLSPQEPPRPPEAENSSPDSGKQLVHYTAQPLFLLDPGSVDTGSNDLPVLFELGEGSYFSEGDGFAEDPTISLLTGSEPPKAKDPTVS
Outline: as §1

SPIC = molecular target: T8, SPIC (Homo sapiens, UniProt Q8N5J4 1-248); conditions: protein: recombinant; tags: N-terminal GST; dsDNA, one strand shown
T8 sequence: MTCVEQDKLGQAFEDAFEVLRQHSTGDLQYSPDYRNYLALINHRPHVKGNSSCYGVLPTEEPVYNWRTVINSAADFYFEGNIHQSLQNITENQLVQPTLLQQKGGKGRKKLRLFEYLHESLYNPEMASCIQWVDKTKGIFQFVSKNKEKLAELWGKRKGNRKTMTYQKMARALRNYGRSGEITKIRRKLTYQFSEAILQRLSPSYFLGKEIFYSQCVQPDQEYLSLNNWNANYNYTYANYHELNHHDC
Outline: as §1

ELF4 = ELF4 (Homo sapiens, UniProt Q99607 1-663); conditions: protein: recombinant; tags: N-terminal GST; dsDNA, one strand shown
Sequence of ELF4 (Q99607 whole entry): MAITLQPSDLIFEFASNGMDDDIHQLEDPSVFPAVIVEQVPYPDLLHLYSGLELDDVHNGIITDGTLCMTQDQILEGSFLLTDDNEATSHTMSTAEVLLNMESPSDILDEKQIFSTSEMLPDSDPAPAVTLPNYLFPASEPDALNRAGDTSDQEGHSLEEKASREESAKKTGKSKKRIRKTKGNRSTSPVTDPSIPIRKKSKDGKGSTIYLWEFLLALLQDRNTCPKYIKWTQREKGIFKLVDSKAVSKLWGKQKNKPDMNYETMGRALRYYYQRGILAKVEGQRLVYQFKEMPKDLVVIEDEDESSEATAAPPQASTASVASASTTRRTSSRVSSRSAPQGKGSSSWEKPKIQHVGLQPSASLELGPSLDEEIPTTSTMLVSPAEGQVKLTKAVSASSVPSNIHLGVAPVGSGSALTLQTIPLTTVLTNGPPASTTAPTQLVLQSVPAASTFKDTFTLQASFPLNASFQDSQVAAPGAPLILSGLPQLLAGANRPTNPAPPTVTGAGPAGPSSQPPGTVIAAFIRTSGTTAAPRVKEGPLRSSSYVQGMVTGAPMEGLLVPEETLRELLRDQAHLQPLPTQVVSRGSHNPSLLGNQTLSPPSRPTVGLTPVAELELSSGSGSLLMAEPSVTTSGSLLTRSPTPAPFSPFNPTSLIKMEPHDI
Outline: as §1

ELK4 = molecular target: T9, ELK4 (Homo sapiens, UniProt P28324-2 1-405); conditions: protein: recombinant; tags: N-terminal GST; dsDNA, one strand shown
T9 sequence: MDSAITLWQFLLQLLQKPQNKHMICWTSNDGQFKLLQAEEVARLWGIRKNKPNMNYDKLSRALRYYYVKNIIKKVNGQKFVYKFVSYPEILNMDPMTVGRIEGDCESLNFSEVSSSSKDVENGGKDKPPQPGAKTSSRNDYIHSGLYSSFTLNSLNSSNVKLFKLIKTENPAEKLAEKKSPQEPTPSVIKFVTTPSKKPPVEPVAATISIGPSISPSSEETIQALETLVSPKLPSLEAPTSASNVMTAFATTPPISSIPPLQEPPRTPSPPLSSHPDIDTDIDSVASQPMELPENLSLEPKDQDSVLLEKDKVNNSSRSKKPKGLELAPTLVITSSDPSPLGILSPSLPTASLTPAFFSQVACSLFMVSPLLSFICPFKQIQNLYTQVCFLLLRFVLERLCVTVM
Outline: as §1

ETV2 = molecular target: T10, ETV2 (Homo sapiens, UniProt O00321 1-342); conditions: protein: recombinant; tags: N-terminal GST; dsDNA, one strand shown
T10 sequence: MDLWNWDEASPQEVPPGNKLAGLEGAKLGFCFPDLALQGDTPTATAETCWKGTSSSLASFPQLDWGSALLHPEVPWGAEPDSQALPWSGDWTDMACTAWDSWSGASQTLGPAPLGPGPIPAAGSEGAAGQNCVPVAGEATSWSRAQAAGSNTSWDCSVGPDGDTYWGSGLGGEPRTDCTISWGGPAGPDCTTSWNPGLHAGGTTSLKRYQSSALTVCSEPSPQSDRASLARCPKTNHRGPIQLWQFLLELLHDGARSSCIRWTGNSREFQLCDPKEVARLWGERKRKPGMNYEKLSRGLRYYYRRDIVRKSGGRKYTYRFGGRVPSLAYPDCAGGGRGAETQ
Outline: as §1

ELF3 = molecular target: T11, ELF3 (Homo sapiens, UniProt P78545 1-371); conditions: protein: recombinant; tags: N-terminal GST; dsDNA, one strand shown
T11 sequence: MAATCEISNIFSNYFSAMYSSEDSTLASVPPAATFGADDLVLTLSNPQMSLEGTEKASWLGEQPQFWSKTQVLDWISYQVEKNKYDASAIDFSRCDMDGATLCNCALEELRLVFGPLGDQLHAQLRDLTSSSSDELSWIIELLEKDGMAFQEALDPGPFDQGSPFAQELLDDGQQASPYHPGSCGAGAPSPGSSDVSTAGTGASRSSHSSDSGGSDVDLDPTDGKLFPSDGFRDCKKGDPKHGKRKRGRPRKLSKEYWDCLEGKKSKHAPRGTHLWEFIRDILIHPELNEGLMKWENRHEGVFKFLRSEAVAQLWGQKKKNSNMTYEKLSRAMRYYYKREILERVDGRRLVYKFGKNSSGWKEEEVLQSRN
Outline: as §1

CRX = CRX (Homo sapiens, UniProt O43186 1-299); conditions: protein: recombinant; tags: N-terminal GST; dsDNA, one strand shown
Sequence of CRX (O43186 whole entry): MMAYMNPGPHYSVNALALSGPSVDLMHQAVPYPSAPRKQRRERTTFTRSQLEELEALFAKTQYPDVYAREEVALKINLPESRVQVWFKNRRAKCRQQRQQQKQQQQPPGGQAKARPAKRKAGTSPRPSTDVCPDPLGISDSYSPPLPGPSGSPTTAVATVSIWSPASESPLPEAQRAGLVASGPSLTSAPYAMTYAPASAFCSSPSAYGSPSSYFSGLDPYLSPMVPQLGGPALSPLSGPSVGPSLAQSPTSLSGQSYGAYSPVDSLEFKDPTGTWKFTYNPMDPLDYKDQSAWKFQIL
Outline: as §1

ETV1 = ETV1 (Homo sapiens, UniProt P50549 1-477); conditions: protein: recombinant; tags: N-terminal GST; dsDNA, one strand shown
Sequence of ETV1 (P50549 whole entry): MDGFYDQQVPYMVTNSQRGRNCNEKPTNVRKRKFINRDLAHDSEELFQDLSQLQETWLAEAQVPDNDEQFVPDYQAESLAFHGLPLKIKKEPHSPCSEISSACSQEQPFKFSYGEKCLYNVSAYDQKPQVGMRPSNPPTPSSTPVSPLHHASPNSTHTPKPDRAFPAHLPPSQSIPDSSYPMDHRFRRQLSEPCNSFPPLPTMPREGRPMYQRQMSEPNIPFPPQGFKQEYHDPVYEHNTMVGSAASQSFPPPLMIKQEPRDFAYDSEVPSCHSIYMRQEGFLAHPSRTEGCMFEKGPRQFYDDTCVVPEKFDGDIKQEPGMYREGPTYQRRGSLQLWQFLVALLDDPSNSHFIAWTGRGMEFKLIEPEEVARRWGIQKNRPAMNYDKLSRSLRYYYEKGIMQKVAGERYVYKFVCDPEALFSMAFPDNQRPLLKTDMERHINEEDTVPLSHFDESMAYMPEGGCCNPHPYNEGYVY
Outline: as §1

TAAGAT
binding signal (FLI1): 1.17 fold enrichment (6-mer frequency, TF over GST control) | binding signal (ELK1): 1.26 fold enrichment (6-mer frequency, TF over GST control) | binding signal (GABPA): 1.19 fold enrichment (6-mer frequency, TF over GST control) | binding signal (ERG): 1.21 fold enrichment (6-mer frequency, TF over GST control) | binding signal (ELF1): 1.24 fold enrichment (6-mer frequency, TF over GST control) | binding signal (EHF): 1.3 fold enrichment (6-mer frequency, TF over GST control) | binding signal (SPI1): 1.21 fold enrichment (6-mer frequency, TF over GST control) | binding signal (SPIB): 1.31 fold enrichment (6-mer frequency, TF over GST control) | binding signal (ELK3): 1.2 fold enrichment (6-mer frequency, TF over GST control) | binding signal (FEV): 1.15 fold enrichment (6-mer frequency, TF over GST control) | binding signal (ETV5): 1.13 fold enrichment (6-mer frequency, TF over GST control) | binding signal (HSF1): 1.76 fold enrichment (6-mer frequency, TF over GST control) | binding signal (SPIC): 1.25 fold enrichment (6-mer frequency, TF over GST control) | binding signal (ELF4): 1.21 fold enrichment (6-mer frequency, TF over GST control) | binding signal (ELK4): 1.29 fold enrichment (6-mer frequency, TF over GST control) | binding signal (ETV2): 1.31 fold enrichment (6-mer frequency, TF over GST control) | binding signal (ELF3): 1.3 fold enrichment (6-mer frequency, TF over GST control) | binding signal (CRX): 2.49 fold enrichment (6-mer frequency, TF over GST control) | binding signal (ETV1): 1.28 fold enrichment (6-mer frequency, TF over GST control)
